# From PMC7819943, “Rice protein-binding microarrays: a tool to detect cis-acting elements near promoter regions in rice”
# Over roughly 39,000 sequences, “fluorescence intensity (a.u.)” has its median near 4,300; the highest 2% begin near 39,000. Only a selection was taken, and the highest values are over-represented in it overall.
# Target: T1, OsSMF1 (Oryza sativa, UniProt Q6ZLB0 1-436)
# T1 sequence: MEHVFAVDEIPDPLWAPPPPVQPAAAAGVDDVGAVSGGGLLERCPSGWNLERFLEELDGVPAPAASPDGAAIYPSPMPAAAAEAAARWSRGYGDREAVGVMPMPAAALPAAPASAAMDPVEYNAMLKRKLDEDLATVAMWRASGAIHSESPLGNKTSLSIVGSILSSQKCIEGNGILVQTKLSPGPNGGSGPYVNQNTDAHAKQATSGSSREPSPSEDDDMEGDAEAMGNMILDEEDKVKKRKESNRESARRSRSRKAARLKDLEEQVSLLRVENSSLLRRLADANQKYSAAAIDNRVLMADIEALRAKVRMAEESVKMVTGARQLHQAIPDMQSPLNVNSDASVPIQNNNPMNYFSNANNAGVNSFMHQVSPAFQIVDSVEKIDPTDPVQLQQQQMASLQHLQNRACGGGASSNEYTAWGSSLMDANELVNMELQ
# Assay: protein-binding microarray (RPBM); PBS, 2% BSA, 51.3 ng/ul salmon testes DNA, 50 uM zinc acetate, 200 nM TF, 25 C, 1 h; high values mean tight binding
# Settings: protein: recombinant; tags: N-terminal polyhistidine and DsRed monomer fusion (pET32a); chain copies: 2; label: CyDye5-dUTP incorporated in the synthesized complementary strand; 3' TTTTT single-stranded linker to array surface; dsDNA, one strand shown
# Outline: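 The binding signal for each feature is its fluorescence intensity in arbitrary units. An Axon 4000B scanner was used to read a custom Agilent array that had been made double-stranded with Cy5-dUTP primer extension, blocked with 2% BSA, incubated at 25 °C for 1 h with 200 nM protein in PBS, 2% BSA, salmon testes DNA and 50 µM zinc acetate, and washed. The protein was an N-terminal polyhistidine–DsRed transcription factor fusion from E. coli BL21-CodonPlus, purified on Ni–NTA.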
row,Sequence,binding signal
1,CTTCGTCTCCTCCTCCTCCACGTCATCCGCCTCCGCCTCCCGGAGTCACCTAGTGCAG,26000 fluorescence intensity (a.u.)
2,CCCTTGTCCATCCGCCAACGCCACGTCACCTCCTCCGCTACGGAGTCACCTAGTGCAG,52100 fluorescence intensity (a.u.)
3,GCCCGTGCCAGGGCTGCTACCTCGGCACACTGGCCGGCACCGGAGTCACCTAGTGCAG,3350 fluorescence intensity (a.u.)
4,TCTTCAAACTTCCAACTTTTCCATCACATCAAAACTTTCCCGGAGTCACCTAGTGCAG,3340 fluorescence intensity (a.u.)
5,CACCACACGAAGCAGCCACGAACGCAACGCGGGTGCGTCGCGGAGTCACCTAGTGCAG,3140 fluorescence intensity (a.u.)
6,TTATTCATACATGTCACTGCCAGGCTGCTGTCTACTTCTTCGGAGTCACCTAGTGCAG,4950 fluorescence intensity (a.u.)
7,AGACACTTTTGCAGGGATTGCTCAGACTTAGTTTCAGAGTCGGAGTCACCTAGTGCAG,3940 fluorescence intensity (a.u.)
8,ACACCATGCGTATGATGCAATACCTATTGACTCCATTGAACGGAGTCACCTAGTGCAG,3380 fluorescence intensity (a.u.)
9,AATCTGCACCGGTTTTGATAGTTAAGGGACTAATTGTATCCGGAGTCACCTAGTGCAG,41700 fluorescence intensity (a.u.)
10,CAACATTAGCAATTAAAATTGCGGGTTATTTGTAAAAGTCCGGAGTCACCTAGTGCAG,32000 fluorescence intensity (a.u.)
11,GAAGCCCTAGCCTAGGAGTGAGAGGTCCCACGTCTTCCCCCGGAGTCACCTAGTGCAG,3780 fluorescence intensity (a.u.)
12,GCACATCGCGCTCGCCGAAGCAGAACCACGCGGCCACCGGCGGAGTCACCTAGTGCAG,3240 fluorescence intensity (a.u.)
13,TCCTCCTCTCCTCCACACATCCAGGCAGGCAACACAAGAACGGAGTCACCTAGTGCAG,41800 fluorescence intensity (a.u.)
14,CGGGAGAGAAGCCCACGTCACTCCCATAAATGGATGTGGACGGAGTCACCTAGTGCAG,9320 fluorescence intensity (a.u.)
15,GCATGCTCTCCGTGCCGTATGCGCTGTCGTAGGGCAGGTGCGGAGTCACCTAGTGCAG,3760 fluorescence intensity (a.u.)
16,GATCCCGGGCCCGGCCCACTGGCCCAGTCAACTAATCCTCCGGAGTCACCTAGTGCAG,53100 fluorescence intensity (a.u.)
17,AGTCCAAGAGCGTGACGCATGTTCGGTACCACGCGCACAACGGAGTCACCTAGTGCAG,4740 fluorescence intensity (a.u.)
18,GCCGTGAACCAAAGCTCTTGCCGTGCTGTGCCGTGCCGGTCGGAGTCACCTAGTGCAG,3220 fluorescence intensity (a.u.)
19,GCATGCGGGATAGGAGCTTGACTAGCATGACGAGGCAGAACGGAGTCACCTAGTGCAG,5890 fluorescence intensity (a.u.)
20,ACCCATAGAGATCGACACTATAGGTACCGGAATAACTAAACGGAGTCACCTAGTGCAG,63800 fluorescence intensity (a.u.)
21,TCTAAGACTGAACTTTCCTGTATACATATATTTTGAAAAGCGGAGTCACCTAGTGCAG,24600 fluorescence intensity (a.u.)
22,ATGGCTGTTGATTTTAATAGTGCAGGAGTGGTTTATAGCTCGGAGTCACCTAGTGCAG,4220 fluorescence intensity (a.u.)

row,Sequence,binding signal
1,TGACTGCTGGCTCACATCCAGTCATTGGCTTAGCTAGCTGCGGAGTCACCTAGTGCAG,4160 fluorescence intensity (a.u.)
2,GAGGTGTACCACTAAGTGTGTACGTGTATAGTGGGGCGTGCGGAGTCACCTAGTGCAG,7420 fluorescence intensity (a.u.)
3,CCACCCACGGAGCCAGCTCACTACCACCGTTTGTCGCCTCCGGAGTCACCTAGTGCAG,4360 fluorescence intensity (a.u.)
4,TGTATTTGCTACCGTTTTCCAATATGTACCGTCATGTTTCCGGAGTCACCTAGTGCAG,3920 fluorescence intensity (a.u.)
5,GCAATCTTTGCCTTGGTCCTCTTGAAGTCTTTGGCGGTATCGGAGTCACCTAGTGCAG,27700 fluorescence intensity (a.u.)
6,AGGTACGTAAATTTTATATATTCCATATGAGCTCTAAATACGGAGTCACCTAGTGCAG,3580 fluorescence intensity (a.u.)
7,CTACATCAGCTATATCTATTGTTGCTCTTACACTAAATTACGGAGTCACCTAGTGCAG,23700 fluorescence intensity (a.u.)
8,AATGAAATTAAACACACCCAACAAAATAAAAGACCAAACCCGGAGTCACCTAGTGCAG,3140 fluorescence intensity (a.u.)
9,TCTTCATGTAGTCAGCATACATCTGTCACAGCCACAGACACGGAGTCACCTAGTGCAG,4480 fluorescence intensity (a.u.)
10,ATCAACAACTGTATTTAAAATGGGACGAATAGAGTAAATGCGGAGTCACCTAGTGCAG,20200 fluorescence intensity (a.u.)
11,GCTGAGCAGGAGAGGGGCGCCGATCTCCATCCGGCGAGCACGGAGTCACCTAGTGCAG,5450 fluorescence intensity (a.u.)
12,TAGTTATAAAGCACTGTAATTTTAGTTATAAATACAACATCGGAGTCACCTAGTGCAG,3260 fluorescence intensity (a.u.)
13,CCAACCAACATCCCACATCGAACCATGCATTATTTATGAACGGAGTCACCTAGTGCAG,17300 fluorescence intensity (a.u.)
14,CGTCAGCCTGCAATCGCTTTCTGGGCCCAATAGTACGGGCCGGAGTCACCTAGTGCAG,8490 fluorescence intensity (a.u.)
15,CGTCCGTGCGAATGATTGCATCTGCGCGAGCGACGCCGTTCGGAGTCACCTAGTGCAG,3430 fluorescence intensity (a.u.)
16,TCACGGCCGCCTCCGCCATCTGCACAACCTCGCCGCCGCCCGGAGTCACCTAGTGCAG,65500 fluorescence intensity (a.u.)
17,CAAGTACCCAACCCGCGTCGTCATCGTCGTCTTCCTACTTCGGAGTCACCTAGTGCAG,5510 fluorescence intensity (a.u.)
18,AATATGAACTGATAGGATTTGTTTTCACACCATACCAAACCGGAGTCACCTAGTGCAG,59700 fluorescence intensity (a.u.)
19,ATTTGCGCTGATATATTATCTAACGTGACACGATTAATCCCGGAGTCACCTAGTGCAG,6030 fluorescence intensity (a.u.)
20,ATTGAAAATTCTCTACTCTTTACACGTGTCCATCATCCCACGGAGTCACCTAGTGCAG,19100 fluorescence intensity (a.u.)
21,TACCTTACCTGTACGGCAGGCATGCATGTTACTCCAGTAGCGGAGTCACCTAGTGCAG,39800 fluorescence intensity (a.u.)
